# Over roughly 33,000 sequences, “E-score (-0.5 to 0.5)” has its median near -0.016; the highest 2% begin near 0.32. This excerpt belongs to a sample that is enriched for the highest values.
# Target: T1, Stp1 (UniProt B3LFK1)
# T1 sequence: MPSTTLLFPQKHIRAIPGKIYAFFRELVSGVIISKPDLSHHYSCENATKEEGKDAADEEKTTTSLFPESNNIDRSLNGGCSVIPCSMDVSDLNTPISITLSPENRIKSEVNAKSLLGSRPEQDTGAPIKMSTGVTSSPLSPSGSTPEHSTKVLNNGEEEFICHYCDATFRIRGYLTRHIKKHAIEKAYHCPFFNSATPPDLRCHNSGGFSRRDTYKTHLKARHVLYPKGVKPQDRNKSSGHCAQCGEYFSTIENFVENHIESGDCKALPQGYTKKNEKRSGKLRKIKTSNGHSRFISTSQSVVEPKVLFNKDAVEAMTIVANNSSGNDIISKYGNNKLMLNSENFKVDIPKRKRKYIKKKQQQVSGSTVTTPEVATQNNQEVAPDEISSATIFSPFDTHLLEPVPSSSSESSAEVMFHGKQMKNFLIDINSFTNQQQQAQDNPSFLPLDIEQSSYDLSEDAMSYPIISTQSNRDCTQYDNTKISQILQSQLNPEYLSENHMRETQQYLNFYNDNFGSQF
# Experiment: PBM E-score (8-mer binding enrichment) (E-score (-0.5 to 0.5)); higher = stronger / more preferred TF binding
# Details: protein concentration: 200 nM; construct: GST-full length
# Description: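 Universal 'all 10-mer' protein binding microarrays (Agilent AMADID 015681) probed with GST-tagged S. cerevisiae TFs (full-length or DBD) made by in vitro transcription/translation (PURExpress), about 100-200 nM. Bound TF was detected with fluorescent anti-GST. Each ungapped 8-mer (which stands for itself and its reverse complement) is scored by the PBM enrichment score (E-score), a modified Wilcoxon-Mann-Whitney statistic from -0.5 to +0.5, computed with the Universal PBM Analysis Suite. Scale: above 0.35 generally sequence-specific binding.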
row,Sequence,PBM E-score
1,ATGCGGAG,-0.0518
2,GCCGCCCA,0.111
3,CGGACGTC,-0.00174
4,CTCGACAA,-0.0792
5,GAATAGTC,-0.205
6,CCGTGCGC,0.433
7,CACGTGGC,0.213
8,GAAGTATA,0.169
9,TACCCTAA,-0.0225
10,CACACGGC,0.471
11,CCCACACC,-0.0557
12,CGCGCGAG,0.239
13,GTGCTGCA,0.0505
14,ACAGGCAC,-0.047
15,CTAACAGC,0.0206
16,CCCCCGCG,-0.0598
17,CCGCGGGA,0.218
18,CGGCAGCC,0.216
19,TCCTCTAA,-0.222
20,AACTCAGA,0.183
21,CAGTCTCC,-0.209
22,TAACCACA,-0.022

row,Sequence,PBM E-score
1,AAGCGCTG,-0.0462
2,CTGGGGAC,-0.392
3,TAAGGCGA,0.315
4,ATGCCGTA,0.478
5,GGCGCCCC,0.284
6,AGGCGCAT,0.241
7,ACTCGCTG,0.0353
8,AGTTATCG,0.106
9,GCGCCTAC,0.35
10,CGGCATCC,0.353
11,GCCGTGCC,0.487
12,GGTGCCGA,0.288
13,AGCACGGA,0.114
14,CCGAACGC,0.226
15,CCCTCAGG,-0.224
16,ACGCCGTG,0.485
17,GGATCTAC,-0.105
18,GCGCCGAA,0.389
19,CGGCGCTA,0.453
20,CTTGCTTA,-0.203
21,GTAACTAA,0.0925
22,CGCAAGGC,0.388

row,Sequence,PBM E-score
1,CACGGGCA,0.231
2,GACGGCAC,0.453
3,CGGTATGC,-0.0255
4,GAATCTCC,-0.122
5,CACACTCA,0.0928
6,AGGCACGC,0.209
7,AGGACGGG,-0.271
8,GCCGCTCA,0.381
9,ACAGTGCG,-0.022
10,CCCCCTGC,-0.346
11,CGCTTACA,0.0771
12,TCGCCGCA,0.448
13,ATCCTAGC,-0.102
14,CACTCGGC,0.28
15,GGGCGCCC,0.255
16,GTCGGCGA,-0.0125
17,CAGCGCGC,-0.00184
18,AGGGCGAA,-0.0283
19,CGCCACAG,-0.0135
20,CGCGGCTA,0.397
21,GCCACGCC,0.267
22,GCTTTGGA,0.103

row,Sequence,PBM E-score
1,GATGCCGA,0.29
2,AACCATTA,0.123
3,GCCGTTCA,0.441
4,ATGTGGCC,0.0349
5,CCGGCGGA,0.0459
6,GGCCGTAA,0.192
7,CATGCGGG,0.0548
8,ACCTTTCC,-0.194
9,CACGGTAG,-0.0367
10,ACATGCCC,-0.168
11,CTGGCCCC,-0.311
12,GCTGCCAC,0.0537
13,GGTTTGAA,0.0901
14,TCCAAGCA,0.0574
15,ACGGGGCC,-0.0286
16,ATCGGCAA,0.106
17,CTAAGTAG,0.0172
18,CCCGCATA,0.21
19,TGCCGTAA,0.34
20,ACGGCAAT,0.45
21,CCCCGTAA,-0.0389
22,AGCCGCAA,0.188

# From the supplement of paper PMC3334620
